Only some compounds are listed: those with a hit (about 2.3% of all), similar ones and a draw of the others.
V-ATPase pH – regulators of yeast V-ATPase proton pumping, primary screen, pHLuorin cytosolic pH fluorescence | 350,000 compounds, 0.37% hits | S. cerevisiae | AID 504577, 2011 | response, % at 10 µM; in the data active = response mostly above about 7.3%, no sharp cut-off; inactive = mostly below about 5.4%; also: actives read high
ADAM10 inh – human ADAM10 inhibitors, primary screen, biochemical, QFRET, HTS; Disintegrin and metalloproteinase domain-containing protein 10 (Homo sapiens), O14672; recombinant ADAM10, EDANS/DABCYL FRET peptide cleavage, 3 h; inhibition, % at 7 µM; 370,000 compounds, 0.62% hits;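 active = inhibition above a per-campaign cutoff equal to the mean of compounds falling between control-based bounds plus 3 SD, cut at about 20% in these data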
Target sequence (O14672 214-748 limits assumed): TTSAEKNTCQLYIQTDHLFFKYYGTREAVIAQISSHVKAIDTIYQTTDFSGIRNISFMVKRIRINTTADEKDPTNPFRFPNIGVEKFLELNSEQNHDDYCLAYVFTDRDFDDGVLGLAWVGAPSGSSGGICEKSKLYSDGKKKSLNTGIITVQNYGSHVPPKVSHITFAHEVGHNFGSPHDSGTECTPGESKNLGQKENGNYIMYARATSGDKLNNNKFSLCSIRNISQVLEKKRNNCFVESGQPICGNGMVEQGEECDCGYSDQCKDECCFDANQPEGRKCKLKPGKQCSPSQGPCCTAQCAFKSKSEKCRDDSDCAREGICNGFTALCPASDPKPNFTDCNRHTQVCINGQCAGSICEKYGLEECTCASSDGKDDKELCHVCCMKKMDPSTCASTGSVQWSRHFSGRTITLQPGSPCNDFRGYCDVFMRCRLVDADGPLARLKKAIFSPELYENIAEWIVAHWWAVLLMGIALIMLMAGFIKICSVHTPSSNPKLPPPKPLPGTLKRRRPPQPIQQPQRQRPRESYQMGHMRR
KLK7 zymogen act – proKLK7 zymogen activators, primary screen, biochemical, fluorescence intensity; Kallikrein-7 (Homo sapiens), P49862; purified proKLK7, EDANS-DABCYL substrate fluorescence; 100% is mature enzyme control, 0% vehicle; activation, % at 7 µM; 370,000 compounds, 0.9% hits; AID 652039, 2013;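 active = activation above the mean of all tested compounds plus 3 SD, computed per campaign excluding outliers beyond control limits, cut at about 13% in these data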
ADAM17 inh – ADAM17 inhibitors, primary screen, biochemical, QFRET; Disintegrin and metalloproteinase domain-containing protein 17 (Homo sapiens), P78536; recombinant ADAM17, EDANS/DABCYL FRET peptide cleavage; inhibition, % at 6.95 µM; 370,000 compounds, 0.83% hits; AID 720648, 2013;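 active = inhibition above the mean of compounds lying between control limits plus 3 SD, set per campaign, cut at about 8.5% in these data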
Hits are given with their value; 0 = inactive; - = no result shown; + = active, no number.

SMILES	V-ATPase pH	ADAM10 inh	KLK7 zymogen act	ADAM17 inh
COC1=C[C@H](C(=O)NCc2ccc(Br)cc2)C(C)C(c2ccccc2)CC1=O (stereo partly specified)	-	0	0	0
COc1ccc2nc(NN=Cc3cccc(C)n3)cc(C)c2c1	-	0	0	0
C#CCOCCOCCOCCNc1nc(N2CCN(C(=O)[C@H]([C@@H](C)CC)n3cc(CCCCN)nn3)CC2)nc(N2CCN(C(=O)[C@H](Cc3ccc(O)cc3)n3cc(CCO)nn3)CC2)n1	-	0	-	0
COc1cc(/C=C/C(=O)c2ccc(NS(=O)(=O)c3ccc(C)cc3)cc2)cc(OC)c1O	113.1	0	0	0
O=C(CCCN1C(=O)/C(=C\c2ccccc2)SC1=S)Nc1ccc(O)cc1	0	24.1	0	0
COc1ccc(C(=O)CSc2nnc(-c3cccs3)o2)cc1OC	-	0	0	0
COc1ccc(C(CC(=O)c2ccc(O)cc2)S(=O)(=O)c2ccc(C)cc2)cc1 (stereo unspecified)	0	0	46.2	0
Cc1cccc(Cn2nc(C(C)(C)C)cc2C(=O)Nc2ccc(F)cc2)c1	0	25.3	0	9.0
CCN1/C(=C/C=C/c2oc3ccc(-c4ccccc4)cc3[n+]2CC)Oc2ccc(-c3ccccc3)cc21	+	0	0	0
Cn1cnc(C(=O)NCc2ccc(CNC(=O)OC(C)(C)C)cc2)c1C(=O)NCc1ccc(CNC(=O)OC(C)(C)C)cc1	0	20.8	0	11.3
Cc1ccc(C)c(NC(=O)c2cccc3c2-c2ccccc2C3=O)c1	-	0	0	0
CC(C)(C)OC(=O)N1CCC2CCN(CCc3ccccc3)CC21 (stereo unspecified)	-	0	0	0
Cc1c(Cl)cccc1N=Cc1ccc([N+](=O)[O-])s1	20.3	0	0	0
Fc1ccc(-n2c(CN3CCCCC3)n[nH]c2=S)cc1	13.6	0	0	0
CCN(CC)c1ccc(NC(=O)c2ccccc2)cc1S(=O)(=O)Nc1ccccc1OC	0	0	0	9.4
Nc1nc2ccc(Cl)cc2cc1C(=O)NCCc1ccc(Cl)cc1Cl	-	0	0	0
CCNC(=O)NC(=O)COC(=O)c1cccc(NS(=O)(=O)/C=C/c2ccccc2)c1	0	0	0	0
Cc1c(N=C2C(=O)Nc3ccccc32)c(=O)n(-c2ccccc2)n1C	9.3	0	0	0
C[C@H](NC(=O)c1[nH]cnc1C(=O)Nc1ccc(CNC(=O)OC(C)(C)C)cc1)C(=O)OC(C)(C)C	0	21.9	0	11.3
COc1ccc(N2CCc3c(C)nc4c(OC)cccc4c32)cc1	0	0	0	0
CCN1CCCCC(NC(=O)c2ccc(Cl)cc2Cl)C1=O (stereo unspecified)	-	0	0	0
Cc1cc(NS(=O)(=O)c2ccc(NC(=O)CSc3nnc(-c4ccncc4)n3Cc3ccco3)cc2)nc(C)n1	-	0	0	0
CC(C)c1ccc(N(C(=O)c2ccco2)C(C(=O)NC2CCCC2)c2ccncc2)cc1 (stereo unspecified)	13.7	0	0	0
O=C(O)C1CC=CCC1C(=O)N1CCN(c2nc(-c3ccccc3Cl)c3cc(Br)ccc3n2)CC1 (stereo unspecified)	0	0	0	0
CN(CC(=O)Nc1cccc(C(F)(F)F)c1)C1=NS(=O)(=O)c2ccccc21	13.2	0	0	0
SMILES	V-ATPase pH	ADAM10 inh	KLK7 zymogen act	ADAM17 inh
Cc1cc(Nc2ccc(Cl)c(C(F)(F)F)c2)cc(=O)n1-c1ccc(Cl)c(C(F)(F)F)c1	-	0	0	0
COc1ccccc1NC(=O)OC1CC2CC1[C@H]1CCCCN1[C@H]2Cc1ccccc1 (stereo partly specified)	-	0	0	0
COc1ccc(NC(=O)N(C)C[C@H]2Oc3c(NC(=O)Nc4ccc(C(F)(F)F)cc4)cccc3C(=O)N([C@H](C)CO)C[C@@H]2C)cc1	0	0	0	9.9
Cc1cccc(Oc2coc3cc(OC(=O)c4cccs4)ccc3c2=O)c1	0	0	40.8	0
COc1ccc(NC(=O)N(C)C[C@H]2OCc3cn(nn3)CCCC(=O)N([C@H](C)CO)C[C@@H]2C)cc1	-	0	0	0
O=C(NCc1ccccc1F)c1cccc(S(=O)(=O)NCc2ccccc2)c1	0	0	0	0
Cc1c(Cl)cccc1-n1cnc(=O)c2ccccc21	13.0	0	0	0
COc1ccc(-c2[nH]ncc2CNCCCSC)cc1F	14.4	0	0	0
O=C(Nc1ccc(N2C(=O)[C@@H]3[C@H](C2=O)[C@@H]2C=C[C@H]3C2)c(Cl)c1)c1ccccn1	-	0	-	0
CC1(C)C2CCC1(C)C(OCCNCCOC(=O)Nc1ccccc1)C2 (stereo unspecified)	13.6	0	0	0
CCNC(=S)NNC(=O)c1cccs1	0	0	0	0
COC(=O)COc1ccccc1C(N)=O	0	0	0	0
O=C(CCn1nnc2ccccc21)N1CCN(c2cccc(C(F)(F)F)c2)CC1	-	0	0	0
Cc1cccc(Nc2nc(N)c([N+](=O)[O-])c(N3CCCC(C)C3)n2)c1 (stereo unspecified)	0	0	0	9.0
CN(C)C(=O)c1cccc(-c2ccc3nncn3c2)c1	-	0	0	0
CCOC(=O)N(C)[C@H]1C[C@H]2c3[nH]c4c(-c5cccc(C)c5)cccc4c3CCN2C[C@H]1[C@H](C)O	-	0	0	0
C[C@@H](NC(=O)C[C@H]1CC[C@H]2[C@@H](COc3ccc(NC(=O)Nc4ccccc4)cc3C(=O)N2C)O1)c1ccccc1	-	0	0	0
Cc1ccccc1OCC(=O)NC1=NCCS1	16.6	0	0	0
C[C@H](CO)N1C[C@H](C)[C@@H](CN(C)C(=O)Nc2ccc3c(c2)OCO3)Oc2c(NC(=O)Nc3ccc(C(F)(F)F)cc3)cccc2C1=O	0	0	0	9.4
CCS(=O)(=O)n1nc(-c2ccc(C)cc2)nc1N	0	0	0	0
COC(=O)Cn1c(C)nc2ccccc21	0	0	0	0
CCN(CC)c1ccc(NC(=O)c2cccc(C)c2)cc1S(=O)(=O)Nc1ccccc1OC	0	24.7	0	12.6
CCN(CC)S(=O)(=O)c1ccc(NC(=O)Nc2cccc(C(F)(F)F)c2)cc1	0	39.1	0	13.6
O=C1NC(=S)S/C1=C\C=C\c1ccc([N+](=O)[O-])o1	54.0	0	0	0
Nc1nonc1C(=O)NCCNCc1ccccc1OCc1ccccc1F	0	0	0	0
SMILES	V-ATPase pH	ADAM10 inh	KLK7 zymogen act	ADAM17 inh
Cc1ccc2c(c1)[C@H]1[C@H](CO2)[C@H](c2ccccc2)[C@]2(C)C(=O)Nc3ccc(Cl)cc3C(=O)N12	0	28.6	0	11.3
CC1(C)C(C=C(Cl)Cl)C1C(=O)Nc1ccc([N+](=O)[O-])cc1 (stereo unspecified)	-	25.0	0	11.5
O=C1C(Cl)=C(NCCc2ccccc2)C(=O)c2ccccc21	11.9	0	0	0
O=S(=O)(NC1CCN(Cc2ccccc2)CC1)c1cccc(S(=O)(=O)N2CCOCC2)c1	15.2	0	0	0
O=C(NC1CCC(O)CC1)c1cc(-c2ccc(Cl)cc2)nc2ccccc12 (stereo unspecified)	0	0	0	0
Cc1cccc(COCC(Cc2ccccc2)N2CCN(C(=O)c3ccc(Cl)c(Cl)c3)CCC2=O)c1 (stereo unspecified)	0	28.2	0	0

From PubChem BioAssay
